Screening results: PubChem BioAssay, National Center for Advancing Translational Sciences (NCATS)
This is a sample that favours compounds with a hit; in the whole collection about 19% have one here.
IL1B secr inh: qHTS for Inhibitors of Inflammasome Signaling: IL-1-beta AlphaLISA Primary Screen; hit rate 4.7% among 360,000; AID 743279, 2014; activity change, % at 57.5 µM; THP-1 LPS/ATP IL-1B secretion, AlphaLISA, 16 h; stronger effect = lower value; in the data active means activity change below about -50%; inconclusive means mostly about -30% to -49%
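Secreted IL-1B measured by AlphaLISA bead assay after 16 h compound exposure of THP-1 cells; compounds (final up to 57.5 uM) added 1 h before LPS (250 ng/mL) and ATP (1.25 mM) stimulation; lower signal means less secretion.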
DT40 TDP1 CPT: qHTS for Inhibitors of human tyrosyl-DNA phosphodiesterase 1 (TDP1): qHTS in cells in presence of CPT; Potency, µM (highest dose often 46.2 µM), without a hit: at the highest dose activity change, negative = growth inhibition, actives largely listed as inhibitors; chicken DT40 Tdp1-/-;hTDP1 cells + 20 nM CPT, ATP luminescence, 48 h; hit rate 12% among 420,000; further: potency means the concentration at half of the fitted maximal effect; nearly all actives have a fitted effect of over 55% in size
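Chicken DT40 Tdp1-/- cells complemented with human TDP1, 400 cells/well, exposed to compounds plus 20 nM camptothecin for at least 48 h at 37 C; viability read as ATP content by CellTiter-Glo luminescence.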
HT1080 IDH1KD tx: qHTS for induction of synthetic lethality in tumor cells producing 2HG: qHTS for the HT-1080-IDH1KD cell line; Potency, µM (highest dose often 46.1 µM), inactives show at the highest dose activity, negative = toxicity, actives largely listed as cytotoxic; hit rate 2% among 360,000; HT-1080 IDH1 knockdown viability, ATP luminescence, 48 h;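 further: potency means the concentration at half of the fitted maximal effect; 0% = DMSO wells and -100% = cell-free medium wells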
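Luminescent ATP read-out (CellTiter-Glo, 10 min at room temperature) after 48 h compound exposure at 37 °C gave viability of IDH1-knockdown HT-1080 cells. Activity was normalised to DMSO and cell-free wells, then fitted as concentration-response curves.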
ELG1 repair inh: qHTS screen for small molecules that inhibit ELG1-dependent DNA repair in human embryonic kidney (HEK293T) cells expressing luciferase-tagged ELG1; hit rate 2.3% among 330,000; HEK293T ELG1-luciferase reporter, luminescence, 16 h; DNA damage induced by 5-fluorouridine; Potency, µM (top dose mostly 46.1 µM), for the others: at the highest dose activity change, negative = inhibition, usual class: inhibitors; further: potency means the concentration at half of the fitted maximal effect; nearly all actives have a fitted effect of over 55% in size
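DMSO vehicle served as the neutral condition. Each well held 2,000 cells given 5-fluorouridine plus compound; after 16 hr at 37 °C/5% CO2, ONE-Glo was added and luciferase measured 30 min later.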
DT40 TDP1 no CPT: qHTS for Inhibitors of human tyrosyl-DNA phosphodiesterase 1 (TDP1): qHTS in cells in absence of CPT. DT40 Tdp1-/- hTDP1 cells, no CPT, ATP luminescence, 48 h. Potency, µM (titrated, usually from 46.2 µM), without a hit: at the highest dose activity change, negative = growth inhibition, actives largely listed as inhibitors. hit rate 15% among 420,000. AID 686978, 2013; further: potency means the concentration at half of the fitted maximal effect; nearly all actives have a fitted effect of over 55% in size
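Readout: luminescence from CellTiter-Glo after 30 min in the dark at RT. Cells: DT40 Tdp1-/- with stable hTDP1, 400/well. Exposure: compounds alone, ≥48 hr, 37 °C.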
HT1080-NT tox: qHTS for induction of synthetic lethality in tumor cells producing 2HG: qHTS for the HT-1080-NT fibrosarcoma cell line; HT-1080-NT fibrosarcoma viability, CellTiter-Glo ATP luminescence, 48 h; Potency, µM (doses to about 46.1 µM), inactives show at the top dose activity, negative = less viability, usual class: cytotoxic; hit rate 1.6% among 360,000;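 further: NT is the 2HG producing partner of a matched IDH1 knockdown line; potency means the concentration at half of the fitted maximal effect; 0% = DMSO-treated cells and -100% = media-only wells without cells; nearly all actives have a fitted effect of over 55% in size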
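Fibrosarcoma NT cells, 750 per well in 5% FBS RPMI, were exposed to compound for 48 hours. Viability: CellTiter-Glo luminescence.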
Numbers without * were called inactive; ? = inconclusive; · = no result shown; [ ] = remark or other dose. Unless noted, the call rests on the fitted dose curve; in most records, active means well fitted curve in the direction sought with a large enough effect; inconclusive means small, poorly fitted or top-dose-only effect, or another doubt; inactive means no such curve, though single readings can be large; an effect the other way counts as inactive or inconclusive. Unless noted, on the % scale 0 is the no-effect control and ±100 the full control effect.

SMILES | IL1B secr inh | DT40 TDP1 CPT | HT1080 IDH1KD tx | ELG1 repair inh | DT40 TDP1 no CPT | HT1080-NT tox
COc1cccc(Oc2cn[nH]c2-c2ccc(O)cc2O)c1 | 15 | 9.2µM* | ? | ? | ? | ?
COc1ccc(C)c2sc(=NC(=O)c3ccc(C(C)=O)cc3)n(C)c12 | -11 | 15µM* | 2% | ? | ? | -7%
CCN(CC)c1ccc(S(=O)(=O)N2CCOCC2)cc1NC(=O)CSC(=S)N1CCCC1 | ? | 18µM* | 0% | ? | 10µM* | -11%
COc1ccc(Cn2nnnc2CN(Cc2cc3ccc(C)cc3[nH]c2=O)C2CCCC2)cc1 | -25 | 9.2µM* | ? | 13µM* | 13µM* | ?
COc1ccccc1CNC(=O)c1ccc(NC(=O)CC2SC(N3CCCC3)=NC2=O)cc1 (stereo not given) | 6 | -9% | 9% | 10% | 3% | 0%
CCN(CC)C(=O)Cn1cc(SCC(=O)Nc2ccccc2F)c2ccccc21 | · | ? | · | · | 26µM* | ·
CN(C)CCn1c2c(c(SCC(=O)Nc3ccc4c(c3)OCCO4)nc1=O)CCCC2 | -23 | 9% | -1% | 15% | 8% | 3%
CCOc1ccc(NC(=O)c2cnn(-c3ccc(C)c(Cl)c3)c2C2CCNCC2)cc1 | · | 23µM* | · | · | ? | ·
CCCc1cc(=O)[nH]c(SCC(=O)Nc2sc(C(N)=O)c(C)c2C(=O)OCCOC)n1 | -10 | ? | 2.6µM* | ? | -23% | 2.3µM*
Cc1ccc(C(=O)Nc2cccc(-c3nc(CNC(=O)C4CCCCC4)c(C)o3)c2)s1 | · | 1% | · | · | -14% | ·
CCCOc1ccc(F)cc1-c1cc(C(=O)NCc2ccccc2OC)[nH]n1 | -19 | ? | 0% | · | ? | -20%
CN(C)c1ccc(/C=C2\CCC/C(=C\c3ccccc3)C2=O)cc1 | -65* | ? | 12% | ? | ? | 12%
S=C(NCc1ccc(Cl)cc1)NC1CCN(Cc2ccccc2)CC1 | -92* | 18µM* | 21µM* | 18µM* | 16µM* | 23µM*
CCOc1ccc(NC(=O)CCCN2C(=S)NC(C)(C)CC2C)cc1 (stereo not given) | 4 | 4% | 7% | 5% | -1% | 12%
Cc1ccc(CNC(=O)CS(=O)(=O)c2cccc3nsnc23)cc1 | · | 3% | · | · | -78% | ·
COc1cccc(CCNC(=O)c2cnc3sc(N4CCCC4)nn3c2=O)c1 | · | 15µM* | · | · | 16µM* | ·
COc1cccc(-c2c(C#N)c(N)nc3c2c(C)nn3-c2ccccc2)c1O | -5 | ? | -28% | ? | ? | -23%
CCOc1ccc(CNC(=O)C2CCN(c3nnc(C)c4c(C)n(-c5ccc(C)cc5)nc34)CC2)cc1 | -99* | 8.2µM* | 0% | -9% | 23µM* | -8%
c1cnc2ccc3ncccc3c2c1 | -24 | ? | -1% | ? | -11% | 15%
COC(=O)C1CN(C(=O)COc2ccc(C)cc2)c2ccccc2O1 (stereo not given) | 46 | 6% | 16% | 9% | 3% | 7%
O=[N+]([O-])c1ccc(C[n+]2ccccc2)cc1 | 14 | -10% | 9% | 8% | -2% | 2%
CCc1nc2c(OCc3ccc(F)c(F)c3)cccn2c1N(C)C(=O)C1CC1 | 10 | 21µM* | -2% | · | ? | 10%
Cc1ccc(-c2nnc(NC(=O)c3ccc([N+](=O)[O-])o3)o2)c(C)c1 | ? | 16µM* | ? | -16% | 13µM* | ?
COc1ccc(C(CNC(=O)c2ccc(NS(=O)(=O)c3cccc([N+](=O)[O-])c3)cc2)N2CCOCC2)cc1 (stereo not given) | 9 | 8% | -1% | 8% | -10% | 0%
Cc1cccc(CCN(CC(=O)NCc2ccc(F)cc2)C(=O)c2csnn2)c1 | ? | -3% | -8% | -3% | ? | -11%
SMILES | IL1B secr inh | DT40 TDP1 CPT | HT1080 IDH1KD tx | ELG1 repair inh | DT40 TDP1 no CPT | HT1080-NT tox
COc1ccc(-n2c(=O)/c(=C\c3cccs3)s/c2=C(/C#N)C(=O)N2CCN(C)CC2)cc1 | 25 | -26% | ? | ? | 23µM* | ?
COc1ccc(Nc2cc(Nc3ccccc3)ncn2)cc1 | 13 | 0% | 4% | ? | 6% | 8%
O=C(O)Cn1ccc2cc(S(=O)(=O)N3CCCCCC3)ccc21 | 12 | 1% | 9% | 21% | 4% | 18%
COc1ccc(N(C(=O)c2cnccn2)C(C(=O)NC2CCCCC2)c2ccc(O)cc2)cc1 (stereo not given) | 7 | -7% | 7% | -12% | -4% | -8%
O=C(CSc1nc2ccccc2nc1Cc1ccc(Cl)cc1)Nc1ccc2c(c1)OCO2 | · | -13% | · | · | -3% | ·
COc1ccccc1N1CCN(S(=O)(=O)c2cc(C(=O)Nc3ccc(Oc4ccccc4)cc3)ccc2F)CC1 | · | 3.3µM* | · | · | 5.8µM* | ·
CC(C)C[C@@H](CNCC(=O)[C@H](Cc1ccccc1)NC(=O)c1[nH]cnc1C(=O)N[C@@H](C)CN)NC(=O)c1nc[nH]c1C(=O)N[C@@H](C)C(=O)O | 23 | 2% | 6% | · | 3% | 8%
COc1ccc(NC(=O)c2oc3ccccc3c2NC(=O)Cc2ccc(F)cc2)c(OC)c1 | · | 12µM* | · | · | 8.2µM* | ·
CSCCC(NC(=O)COc1ccccc1)C(=O)NCC(C)(C)N1CCOCC1 (stereo not given) | 17 | 7% | 6% | · | -2% | 1%
COC(=O)CCCCC1SCC2NC(=O)NC21O (stereo not given) | -113* | -1% | 15% | 4% | -27% | 6%
Cc1ccc(Sc2ncnc(N)c2[N+](=O)[O-])cc1 | -27 | -26% | 0% | ? | ? | -20%
Cc1ccc(S(=O)(=O)NCC(C)NC(=O)CN2CCOCC2)cc1 (stereo not given) | 10 | -1% | 7% | 14% | -7% | 20%
O=C(NCC(c1cccnc1)N1CCN(c2ccccc2F)CC1)C(=O)Nc1ccc(F)cc1F (stereo not given) | · | ? | · | · | 15µM* | ·
COc1ccc(-c2csc(C(C)(O)c3ccc(F)c(F)c3)n2)cn1 (stereo not given) | 12 | ? | ? | · | ? | ?
